NTR1 ag – agonists of human NTR1, primary screen, imaging, U2OS cells, beta-arrestin-GFP, high content; Neurotensin receptor type 1 (Homo sapiens), P30989; NTR1-U2OS beta-arrestin-GFP spot imaging, agonist mode; activation, % at 20 µM; 0.17% of 330,000 active;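 active = activation at or above 40% of the spot to cytoplasm intensity ratio, with at least 20 cells analyzed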;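 note: 0% = DMSO without peptide and 100% = 100 nM NTR1 peptide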
ABHD5 PLIN5 PPI – ABHD5-PLIN5 interaction inhibitors, primary screen, cell lysate, split luciferase complementation, luminescence; Perilipin-5 (Homo sapiens) + 1-acylglycerol-3-phosphate O-acyltransferase ABHD5 (Homo …; Split G. princeps luciferase complementation, 4 h; inhibition, % at 4 µM; 0.78% of 360,000 active;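 active = inhibition above the mean inhibition across every tested compound plus 3 SD, cut at about 22% in these data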;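 note: 0% = DMSO only wells and the 100% control is not disclosed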
Granule exo inh – LAMP-1 surface exposure blockers, TALL-104 cells – cell-based, flow cytometry, MLPCN library, primary screen. TALL-104 LAMP-1 surface exposure; cells stimulated with thapsigargin and PMA. inhibition, % at 10 µM. 0.66% of 360,000 active. AID 651702, 2012;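 active = inhibition above about 55%, limit read from the data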
B2AR ag – beta2AR agonists driving receptor internalization, primary screen, cell-based, FAP fluorogen, flow cytometry | Beta-2 adrenergic receptor (Homo sapiens), P07550 | Am2.2-beta2AR cells | response, % (no concentration beside the values) | 0.43% of 340,000 active | AID 504454, 2011;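 active = response above a set limit, near 3 SD of response in nonfluorescent compounds, cut at about 42% in these data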
m5-HT2A agonist – mouse Htr2a agonists via beta-arrestin recruitment, primary screen, cell-based, luminescence; 5-hydroxytryptamine receptor 2A (Mus musculus), P35363; CHO-K1 mHTR2A beta-arrestin complementation; percent of 30 µM serotonin response; activation, % at 7.6 µM; AID 624169, 2012; 0.66% of 360,000 active;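 active = activation above a run cutoff, the mean activation of all tested compounds plus 3 SD, cut at about 14% in these data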;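 note: 0% = plate median of compound wells and 100% = 30 µM serotonin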
Target sequence (P35363 whole entry, looked up): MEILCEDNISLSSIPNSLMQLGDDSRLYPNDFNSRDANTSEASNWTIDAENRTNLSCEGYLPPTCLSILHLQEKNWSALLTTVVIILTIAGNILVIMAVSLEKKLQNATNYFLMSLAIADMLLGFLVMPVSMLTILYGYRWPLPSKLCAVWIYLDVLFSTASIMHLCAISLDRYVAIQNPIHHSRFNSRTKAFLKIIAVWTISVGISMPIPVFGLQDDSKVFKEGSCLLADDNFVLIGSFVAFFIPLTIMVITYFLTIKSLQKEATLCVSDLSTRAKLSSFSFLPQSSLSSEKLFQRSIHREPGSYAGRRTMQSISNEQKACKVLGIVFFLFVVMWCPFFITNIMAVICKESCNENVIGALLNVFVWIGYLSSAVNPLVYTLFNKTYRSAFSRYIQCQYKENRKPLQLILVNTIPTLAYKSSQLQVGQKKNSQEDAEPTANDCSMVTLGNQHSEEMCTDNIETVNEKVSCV
Active calls of the source: *; . = not tested or not shown; ! = a repeat was not active. This is a sample that favours compounds with a hit; in the whole collection about 2.3% have one here.

SMILES	NTR1 ag	ABHD5 PLIN5 PPI	Granule exo inh	B2AR ag	m5-HT2A agonist
O=C(O)CSc1nnc(-c2cccc(S(=O)(=O)N3CCOCC3)c2)n1-c1cccc(Cl)c1	1	0	0	-6	7
O=C(CC(O)(c1ccccc1)C(F)(F)C(F)F)c1cccs1 (stereo not drawn)	0	-2	6	4	-4
COCCn1nnnc1CN(Cc1ccco1)Cc1cc2cc3c(cc2[nH]c1=O)OCO3	0	22*	-4	6	0
CCC1(CC)NC(=O)N(CC(=O)NC(=O)NCc2ccccc2)C1=O	1	-7	-12	12	-7
CCN1/C(=C/c2ccc3cc(C)ccc3[n+]2CC)Sc2ccc3sccc3c21	-4	5	74*	.	8
c1ccc(CNc2nc(NCc3ccccc3)c3ccccc3n2)cc1	13	11	61*	72*	-8
CCCN1CCN(CCCNC(=O)c2ccc3nc(N4CCC(C)CC4)sc3c2)CC1	1	11	-5	1	-5
CCOc1ccccc1C(=O)Nc1cc(C)ccc1NC(=O)c1ccco1	-1	4	-3	-2	-10
O=S(=O)(Cc1noc(-c2ccc(Cl)cc2)n1)Cc1ccco1	0	6	3	6	4
C/C(=N\NC(=S)NCCc1ccccc1)c1ccc(Cl)cc1Cl	5	-7	88*	-8	-25
CCN1C(=O)/C(=C/c2ccc(C)s2)NC1=S	1	-3	7	-2	0
CCN1/C(=C/c2ccc3cccc(C)c3[n+]2CC)Sc2ccccc21	-4	15	76*	-47	-5
O=C(COC(=O)c1ccc2ccccc2c1O)Nc1ccccc1	1	2	9	10	-6
COc1ccc(Cl)cc1S(=O)(=O)N(C)CC(=O)N1CCCC1	0	6	-9	-1	0
O=[N+]([O-])c1cc(S(=O)(=O)N2CCCCCC2)ccc1F	.	4	1	50*	2
CCCCNc1ccc2c(c1)C1CC2CCN1C(=O)OCc1ccccc1 (stereo not drawn)	.	-3	0	7	-8
O=C(O)c1cc(N2N=C(C(F)(F)F)/C(=C/C=C/c3ccco3)C2=O)ccc1Cl	.	22*	5	2	2
Cc1ccc(C(C(=O)NCc2ccco2)N(C(=O)CNC(=O)c2cccs2)c2c(C)cc(C)cc2C)cc1 (stereo not drawn)	4	2	-5	-11	-1
Cc1ccccc1NC(=O)c1c([N+](=O)[O-])cnn1C	0	3	4	2	1
CCC(C)(C)NC(=O)C(c1ccc(OC)cc1)N(Cc1ccc(OC)cc1)C(=O)CCC(=O)Nc1cc(C)on1 (stereo not drawn)	1	0	18	0	8
O=C(N/N=C/c1ccc(OC(=O)c2ccc3c(c2)OCO3)cc1)c1cncc(Br)c1	1	9	-3	52*	1
CCOC(=O)[C@]12CCCC=C1N(Cc1ccc(Cl)cc1Cl)C(=O)[C@H](CC(=O)NCc1cccs1)C2	.	5	16	.	-2
COc1ccccc1NC1=C(NC(C)=O)C(=O)c2ccccc2C1=O	.	6	90*	6	-2
CC(C)(C)c1nnc(N/N=C/c2ccc(Br)cc2)n(N)c1=O	0	-5	-5	70*	-3
O=[N+]([O-])c1ncccc1OCc1ccc(-c2ccccc2)cc1	0	-6	86*	8	-5
SMILES	NTR1 ag	ABHD5 PLIN5 PPI	Granule exo inh	B2AR ag	m5-HT2A agonist
O=C(O)C1=C[C@H](c2coc3ccccc3c2=O)C[C@H](OCCCCO)O1	1	2	69*	1	-8
COc1cccc(-n2nnnc2S(C)(=O)=O)c1	17	68*	80*	32	-7
CCN(CC)C(=O)c1cccc(-c2csc(C(O)c3cccc(OC)c3)n2)c1 (stereo not drawn)	.	-3	-5	.	1
CCOC(=O)N1CCN(S(=O)(=O)c2ccc(C(=O)NNc3nc4cc(C)cc(C)c4s3)cc2)CC1	4	5	-2	23	23*
Cn1c(-c2ccc([N+](=O)[O-])cc2)nc2ccccc21	0	-13	3	5	5
Cc1cc(C(=O)c2ccc3ccccc3c2)c(C)o1	1	0	73*	-1	-3
CN1C(=O)[C@@](O)(c2cn(C)c3ccccc23)c2cc(F)ccc21	.	-15	-9	.	3
C/C(=N\NC(=O)c1nnn(-c2nonc2N)c1CN1CCCCC1)c1ccccc1O	2	2	-1	-23	3
O=C(CCNc1ccc(Cc2ccncc2)cc1)c1ccc([N+](=O)[O-])cc1	2	4	90*	-6	-2
O=C(O)Cn1c2c(c3ccccc31)CSc1ccc(Cl)cc1-2	.	23*	-1	-1	-7
O=[N+]([O-])c1ccccc1Nc1c2ccccc2nc2ccccc12	3	-7	0	0	-5
COc1ccc(/C=C2\SC(=Nc3ccccc3)NC2=O)cc1	-1	.	.	.	.
COc1ccc(CN2CCN(C(=O)c3c(-c4ccccc4)noc3C)CC2)cc1F	-1	5	-4	6	5
N#CCC(=O)N/N=C/c1c(-c2ccccc2)n(-c2ccccc2)c2ccccc12	16	6	94*	24	3
O=C(COc1ncnc2ccccc12)Nc1ccccc1[N+](=O)[O-]	1	-2	-5	5	0
COc1ccc(NC(=O)COc2ccccc2)cc1Cl	0	2	-4	-3	-1
CN(C)CC(CCC(CN(C)C)C(=O)c1ccccc1)C(=O)c1ccccc1 (stereo not drawn)	.	41*	32	41	-8
Cc1ccc(C2=NOC(=O)/C2=C\c2ccc(C)o2)cc1	28	7	26	56*	1
Cc1cccc(C(=O)NCCC(=O)NCc2ccccc2F)c1	-1	-2	3	-1	3
CCn1c(C)cc2c(c1=O)C(c1ccc3c(c1)OCO3)C(C#N)=C(N)O2 (stereo not drawn)	4	2	-1	7	15*
O=C(NCc1ccccc1)N1CCN(c2ccc(Cl)c(Cl)c2)CC1	0	3	-2	3	18*
Cc1ccc(-c2csc(NC(=O)CSc3ncn(-c4ccccc4)n3)n2)cc1	5	-4	0	-7	0
COc1cc(Cl)ccc1OCc1cc(C(=O)N2C[C@]3(C)C[C@H]2CC(C)(C)C3)no1	8	-7	1	15	-5
Cc1ccc(C(C[N+](=O)[O-])n2nc(C)cc2C)cc1 (stereo not drawn)	51*	4	9	18	2
CC1CCc2c(sc3nc(C(C)(C)C)nc(N4CCN(C(=O)CCl)CC4)c23)C1 (stereo not drawn)	38	18	-5	50*	2
